In PubChem BioAssay (NCATS):
Inconclusive results are not listed. Calls of active or inactive are those of the source. Calls come from the whole dose curve.

Biological target: Atrial natriuretic peptide receptor 1 (Homo sapiens) (UniProt P16066)
Assay: Natriuretic polypeptide receptor (hNpr1) antagonism - Pilot CMLD screen (AID 1347052);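 note: HEK293 cells with hNpr1 stimulated by hNppA peptide at 0.1 nM; cGMP level read as GloSensor luciferase luminescence after agonist stimulation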
Settings: HEK293 hNpr1 GloSensor cGMP luminescence, ANP-stimulated; series mostly up to 9.22 µM; activity change, negative = inhibition: at the top concentration
% is set by controls: 0 for no effect and ±100 for the full control effect.

Chain of Atrial natriuretic peptide receptor 1 (Homo sapiens) (P16066 whole entry, looked up): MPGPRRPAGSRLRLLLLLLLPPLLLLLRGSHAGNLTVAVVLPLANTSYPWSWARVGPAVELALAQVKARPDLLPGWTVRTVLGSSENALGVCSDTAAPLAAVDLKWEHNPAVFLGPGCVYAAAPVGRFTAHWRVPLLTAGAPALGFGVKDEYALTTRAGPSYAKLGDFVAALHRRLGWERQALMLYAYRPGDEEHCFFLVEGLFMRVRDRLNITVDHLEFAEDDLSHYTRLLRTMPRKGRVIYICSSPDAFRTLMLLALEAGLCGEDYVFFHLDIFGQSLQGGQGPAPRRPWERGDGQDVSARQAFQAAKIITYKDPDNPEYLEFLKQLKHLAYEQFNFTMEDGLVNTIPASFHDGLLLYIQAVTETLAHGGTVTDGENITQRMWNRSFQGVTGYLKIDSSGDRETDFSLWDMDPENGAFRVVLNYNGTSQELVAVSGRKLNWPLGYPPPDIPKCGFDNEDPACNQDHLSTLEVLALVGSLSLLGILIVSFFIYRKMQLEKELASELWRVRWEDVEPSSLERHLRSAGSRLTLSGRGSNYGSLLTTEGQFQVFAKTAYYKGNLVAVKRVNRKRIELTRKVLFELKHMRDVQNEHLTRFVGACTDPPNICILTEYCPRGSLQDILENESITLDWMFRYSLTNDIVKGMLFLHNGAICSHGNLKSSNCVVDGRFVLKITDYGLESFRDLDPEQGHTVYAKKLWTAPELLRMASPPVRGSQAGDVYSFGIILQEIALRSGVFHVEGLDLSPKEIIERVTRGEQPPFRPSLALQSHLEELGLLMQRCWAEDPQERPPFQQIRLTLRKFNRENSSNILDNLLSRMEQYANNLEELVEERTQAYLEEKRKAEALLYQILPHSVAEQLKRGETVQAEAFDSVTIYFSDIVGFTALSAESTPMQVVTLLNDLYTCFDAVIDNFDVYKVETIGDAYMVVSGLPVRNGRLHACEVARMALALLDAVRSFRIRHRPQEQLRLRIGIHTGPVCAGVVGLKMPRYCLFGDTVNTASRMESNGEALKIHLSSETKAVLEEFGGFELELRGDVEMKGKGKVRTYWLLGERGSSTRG

Activity change, negative = inhibition, inactive:
C[C@H]1C[C@@H](C)O[C@@]2(C1)C(=O)N(Cc1ccccc1C(F)(F)F)c1ccccc12 9.49%
CCN1C(=NCC(C)C)NC(c2cccc(F)c2)C(C(=O)OC)=C1C (stereo not drawn) -20.6%
CCCNC(=O)OC[C@H]1O[C@H](CCON=Cc2ccc(C(=O)N3[C@H](C(=O)OC)CC[C@H](C)[C@@H]3c3ccc(C)cc3)cc2)C=C[C@H]1Oc1ccc(OC)cc1 -1.51%
COC(=O)N1C2CC(=O)O[C@H]3c4cc5c(cc4[C@]1(C)[C@@]3(Br)c1ccccc12)OCO5 8.57%
CC(C)(C)c1ccc(O[C@@H]2[C@H](O)CO[C@@H]2C=CC#Cc2ccccc2)cc1 -7.61%
CC(CCN1CCc2nc(-c3ccccc3)c(-c3ccccc3)cc2C1)=NO[C@H](C)CN1CCCCc2nc(C)c(C)cc21 0.988%
Cc1cccc(C)c1Nc1oc(-c2ccccc2)nc1-c1ccccc1F -1.07%
C[C@@H]1C(c2ccccc2)=CC(=O)c2nc3ccccc3cc2[C@@H]1C(=O)N1CCCC1 0.741%
COc1cc2c(c(OC)c1OC)CC(c1ccccc1)=C(c1ccccc1)CC2NC(=O)C(F)(F)F (stereo not drawn) -0.198%
COCCN1C(=O)C2=C(C1=O)C1N(C)c3ccccc3[C@@]13C[C@@H](CO)N(C(=O)c1ccc(Br)cc1)C3=N2 (stereo partly drawn) -3.79%
COc1ccc2c(c1)O[C@@H](c1ccc3c(c1)OCO3)[C@H](OC(=O)NCCOc1ccccc1)C2=O 7.8%
C[C@@H]1[C@H](c2ccccc2)c2cc3ccccc3nc2C(=O)C[C@@H]1C(=O)N1CCCC1 -1.07%
C=CC[C@H]1C(=O)N2[C@@H](C[C@@H](C)[C@@H]2c2ccccc2)[C@@H](CC=C)C(=O)N2[C@H]1C[C@@H](C)[C@@H]2c1ccccc1 -5.21%
